Source: PubChem BioAssay (NCATS)
Several values for one entry are separate records, joined by “and”; a condition that tells them apart may be missing. Equal entries are not always repeated. Results filed as inconclusive are left out. A call without a number means that no potency is given here. Unmarked numbers belong to inactive results. Activity calls are given as the source filed them. Calls follow the shape of the dose curve; as a rule, active = well fitted inhibition curve with a large enough effect; inconclusive = small, poorly fitted or top-dose-only effect; inactive = flat fitted curve, though single readings scatter.

Columns and labels:
Dd2 = assay: qHTS profiling for inhibitors of Plasmodium falciparum proliferation (AID 504749); conditions: P. falciparum in erythrocytes, SYBR Green DNA, 72 h; series mostly up to 28.7 µM
In short: (§1)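 Infected RBCs, 0.3% parasitemia/2.5% Hct final; cpd 72 h, 37 C, 5% CO2; lysis buffer with saponin/triton/SYBR Green I, o/n RT dark; FI 485/535; norm. to artemisinin (0.29 uM) and DMSO.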

ECU = assay: as above; conditions: P. falciparum in erythrocytes, SYBR Green DNA, 72 h; series mostly up to 28.7 µM
In short: as §1

FAB9 = assay: as above; conditions: P. falciparum in erythrocytes, SYBR Green DNA, 72 h; series mostly up to 28.7 µM
In short: as §1

GB4 = assay: as above; conditions: P. falciparum in erythrocytes, SYBR Green DNA, 72 h; series mostly up to 28.7 µM
In short: as §1

HB3 = assay: as above; conditions: P. falciparum in erythrocytes, SYBR Green DNA, 72 h; series mostly up to 28.7 µM
In short: as §1

ICS = assay: as above; conditions: P. falciparum in erythrocytes, SYBR Green DNA, 72 h; series mostly up to 28.7 µM
In short: as §1

JCK = assay: as above; conditions: P. falciparum in erythrocytes, SYBR Green DNA, 72 h; series mostly up to 28.7 µM
In short: as §1

N140 = assay: as above; conditions: P. falciparum in erythrocytes, SYBR Green DNA, 72 h; series mostly up to 28.7 µM
In short: as §1

P93_24 = assay: as above; conditions: P. falciparum in erythrocytes, SYBR Green DNA, 72 h; series mostly up to 28.7 µM
In short: as §1

P94_40 = assay: as above; conditions: P. falciparum in erythrocytes, SYBR Green DNA, 72 h; series mostly up to 28.7 µM
In short: as §1

PAD = assay: as above; conditions: P. falciparum in erythrocytes, SYBR Green DNA, 72 h; series mostly up to 28.7 µM
In short: as §1

PC15 = assay: as above; conditions: P. falciparum in erythrocytes, SYBR Green DNA, 72 h; series mostly up to 28.7 µM
In short: as §1

PC26 = assay: as above; conditions: P. falciparum in erythrocytes, SYBR Green DNA, 72 h; series mostly up to 28.7 µM
In short: as §1

PC49 = assay: as above; conditions: P. falciparum in erythrocytes, SYBR Green DNA, 72 h; series mostly up to 28.7 µM
In short: as §1

SC27B = assay: as above; conditions: P. falciparum in erythrocytes, SYBR Green DNA, 72 h; series mostly up to 28.7 µM
In short: as §1

TAB109 = assay: as above; conditions: P. falciparum in erythrocytes, SYBR Green DNA, 72 h; series mostly up to 28.7 µM
In short: as §1

TAB113 = assay: as above; conditions: P. falciparum in erythrocytes, SYBR Green DNA, 72 h; series mostly up to 28.7 µM
In short: as §1

TAB165 = assay: as above; conditions: P. falciparum in erythrocytes, SYBR Green DNA, 72 h; series mostly up to 28.7 µM
In short: as §1

W2 = assay: as above; conditions: P. falciparum in erythrocytes, SYBR Green DNA, 72 h; series mostly up to 28.7 µM
In short: as §1

CRL-7250 = normal cell line; assay: Cytotoxic Profiling of Annotated Libraries Using Quantitative High-Throughput Screening (AID 1296008); conditions: Five cell lines viability, CellTiter-Glo ATP luminescence, 48-72 h; max response: active compounds read low
In short: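 Cytotoxicity was measured as CellTiter-Glo ATP luminescence, read after 10 min at room temperature. Compound treatment of the cells lasted 48 or 72 hr at 37 degrees Celsius in a qHTS format.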
Also: nearly all actives have a fitted effect of over 60% in size.
Potency is read from the fitted curve at half-maximal effect.

Nc1nc2c(ncn2COCCO)c(=O)[nH]1
Potency (Dd2): inactive | Potency (ECU): inactive | Potency (FAB9): inactive | Potency (GB4): inactive | Potency (HB3): inactive | Potency (ICS): inactive | Potency (JCK): inactive | Potency (N140): inactive | Potency (P93_24): inactive | Potency (P94_40): inactive | Potency (PAD): inactive | Potency (PC15): inactive | Potency (PC26): inactive | Potency (PC49): inactive | Potency (SC27B): inactive | Potency (TAB109): inactive | Potency (TAB113): inactive | Potency (TAB165): inactive | Potency (W2): inactive

NC(N)=NC(=O)c1nc(Cl)c(N)nc1N
Potency (GB4): 15.1 µM (active) | Potency (HB3): 11.2 µM (active) | Potency (ICS): 2.24 µM (active) | Potency (N140): 8.91 µM (active) | Potency (P93_24): 7.08 µM (active) | Potency (P94_40): 12.6 µM (active) | Potency (PAD): 8.91 µM (active) | Potency (PC15): 7.08 µM (active) | Potency (TAB109): 10 µM (active) | Potency (TAB165): 11.2 µM (active) | Potency (W2): 2.13 µM (active) | max response (CRL-7250): -0.0311% | outcome (CRL-7250): inactive

O=c1[nH]cnc2[nH]ncc12
Potency (Dd2): inactive | Potency (ECU): inactive | Potency (FAB9): inactive | Potency (GB4): inactive | Potency (HB3): inactive | Potency (ICS): inactive | Potency (JCK): inactive | Potency (N140): inactive | Potency (P93_24): inactive | Potency (P94_40): inactive | Potency (PAD): inactive | Potency (PC15): inactive | Potency (PC26): inactive | Potency (PC49): inactive | Potency (SC27B): inactive | Potency (TAB109): inactive | Potency (TAB113): inactive | Potency (TAB165): inactive | Potency (W2): inactive | max response (CRL-7250): 2.71% and -1.4%

CCc1ccc(CCOc2ccc(CC3SC(=O)NC3=O)cc2)nc1 (stereo not given)
Potency (Dd2): inactive | Potency (ECU): inactive | Potency (FAB9): inactive | Potency (GB4): inactive | Potency (HB3): inactive | Potency (ICS): inactive | Potency (JCK): inactive | Potency (N140): inactive | Potency (P93_24): inactive | Potency (P94_40): inactive | Potency (PAD): inactive | Potency (PC15): inactive | Potency (PC26): inactive | Potency (PC49): inactive | Potency (SC27B): inactive | Potency (TAB109): inactive | Potency (TAB113): inactive | Potency (TAB165): inactive | Potency (W2): inactive | max response (CRL-7250): -4.18% and 2.83%

Oc1ccc(C2CNCCc3c2cc(O)c(O)c3Cl)cc1 (stereo not given)
Potency (Dd2): inactive | Potency (ECU): inactive | Potency (FAB9): inactive | Potency (HB3): inactive | Potency (JCK): inactive | Potency (N140): inactive | Potency (P93_24): inactive | Potency (P94_40): inactive | Potency (PAD): inactive | Potency (PC15): inactive | Potency (PC26): inactive | Potency (PC49): inactive | Potency (SC27B): inactive | Potency (TAB109): inactive | Potency (TAB113): inactive | Potency (TAB165): inactive

CCOC(=O)C1=C[C@@]2(CC)CCCN3CCc4c(n1c1ccccc41)[C@H]32
Potency (GB4): 7.57 µM (active) | Potency (PC26): 15.1 µM (active) | Potency (W2): 4.78 µM (active)

CC(=O)Oc1ccccc1C(=O)O
Potency (Dd2): inactive | Potency (ECU): inactive | Potency (FAB9): inactive | Potency (GB4): inactive | Potency (HB3): inactive | Potency (ICS): inactive | Potency (JCK): inactive | Potency (N140): inactive | Potency (P93_24): inactive | Potency (P94_40): inactive | Potency (PAD): inactive | Potency (PC15): inactive | Potency (PC49): inactive | Potency (SC27B): inactive | Potency (TAB109): inactive | Potency (TAB113): inactive | Potency (TAB165): inactive | Potency (W2): inactive | max response (CRL-7250): 0.351% and -4.5%

C#Cc1cccc(Nc2ncnc3cc(OCCOC)c(OCCOC)cc23)c1
Potency (Dd2): inactive | Potency (FAB9): inactive | Potency (ICS): 11.2 µM (active) | Potency (JCK): inactive | Potency (P94_40): 12.6 µM (active) | Potency (PAD): 11.2 µM (active) | Potency (PC49): inactive | Potency (W2): 4.26 µM (active) | Potency (CRL-7250): 18.7 µM (active) and 8.41 µM (active)

NS(=O)(=O)c1cc2c(cc1Cl)NC=NS2(=O)=O
Potency (Dd2): inactive | Potency (ECU): inactive | Potency (FAB9): inactive | Potency (GB4): inactive | Potency (HB3): inactive | Potency (ICS): inactive | Potency (JCK): inactive | Potency (N140): inactive | Potency (P93_24): inactive | Potency (P94_40): inactive | Potency (PAD): inactive | Potency (PC15): inactive | Potency (PC26): inactive | Potency (PC49): inactive | Potency (SC27B): inactive | Potency (TAB109): inactive | Potency (TAB113): inactive | Potency (W2): inactive | max response (CRL-7250): -0.778% and -4.67%

NC[C@H](O)c1ccc(O)c(O)c1
Potency (Dd2): inactive | Potency (ECU): inactive | Potency (FAB9): inactive | Potency (GB4): inactive | Potency (HB3): inactive | Potency (ICS): inactive | Potency (JCK): inactive | Potency (N140): inactive | Potency (P93_24): inactive | Potency (P94_40): inactive | Potency (PAD): inactive | Potency (PC15): inactive | Potency (PC26): inactive | Potency (PC49): inactive | Potency (SC27B): inactive | Potency (TAB109): inactive | Potency (TAB113): inactive | Potency (TAB165): inactive | Potency (W2): inactive

CCCc1nc2c(C)cc(-c3nc4ccccc4n3C)cc2n1Cc1ccc(-c2ccccc2C(=O)O)cc1
Potency (Dd2): 5.01 µM (active) | Potency (FAB9): inactive | Potency (HB3): 10 µM (active) | Potency (ICS): 0.631 µM (active) | Potency (N140): 1.41 µM (active) | Potency (P94_40): 1.78 µM (active) | Potency (PAD): 1 µM (active) | Potency (PC15): 2.51 µM (active) | Potency (PC49): 2.51 µM (active) | Potency (SC27B): 1.58 µM (active) | Potency (TAB113): 2.24 µM (active) | Potency (TAB165): 1.58 µM (active) | Potency (W2): 1.9 µM (active) | max response (CRL-7250): -5.08% and 4.25%

CCCc1nn(C)c2c(=O)[nH]c(-c3cc(S(=O)(=O)N4CCN(C)CC4)ccc3OCC)nc12
Potency (Dd2): inactive | Potency (ECU): inactive | Potency (FAB9): inactive | Potency (GB4): inactive | Potency (HB3): inactive | Potency (ICS): 11.2 µM (active) | Potency (JCK): inactive | Potency (N140): inactive | Potency (P93_24): inactive | Potency (P94_40): inactive | Potency (PAD): inactive | Potency (PC15): inactive | Potency (PC26): inactive | Potency (PC49): inactive | Potency (SC27B): inactive | Potency (TAB109): inactive | Potency (TAB113): inactive | Potency (TAB165): inactive | max response (CRL-7250): -31.4% and 2.3%

Cc1c(C)c2c(c(C)c1O)CCC(C)(COc1ccc(CC3SC(=O)NC3=O)cc1)O2 (stereo not given)
Potency (FAB9): inactive | Potency (GB4): 12 µM (active) | Potency (HB3): inactive | Potency (JCK): inactive | Potency (P94_40): 10 µM (active) | Potency (PC15): inactive | Potency (PC49): inactive | Potency (SC27B): 10 µM (active) | Potency (TAB109): inactive | Potency (TAB113): 11.2 µM (active) | Potency (W2): 6.75 µM (active) | outcome (CRL-7250): inactive

Clc1ccc(Nc2nnc(Cc3ccncc3)c3ccccc23)cc1
Potency (ECU): 14.1 µM (active) | Potency (FAB9): inactive | Potency (GB4): inactive | Potency (HB3): inactive | Potency (JCK): inactive | Potency (PC15): inactive | Potency (PC26): inactive | Potency (PC49): inactive | Potency (SC27B): inactive | Potency (TAB109): inactive | Potency (TAB113): inactive | Potency (TAB165): 12.6 µM (active) | max response (CRL-7250): 1.53% and -11.9% and 0.195%
